# SARS PLpro yeast-1: SARS-CoV PLP inhibition in yeast. S. cerevisiae expressing SARS-CoV PLpro, growth rescue. actives 0.19% (n = 330,000). Potency, µM (highest dose often 32.9 µM), actives largely listed as activators; calls by dose curve; further: nearly all actives have a fitted effect of over 55% in size
# AmpC inh no detg: AmpC beta-lactamase inhibition without detergent; P00811; AmpC nitrocefin hydrolysis, absorbance 480 nm, 0.0001% Triton; Potency, µM (top dose mostly 57.1 µM), most hits filed as inhibitors; actives 0.52% (n = 330,000); AID 485341; further: nearly all actives have a fitted effect of over 20% in size
# Target sequence (P00811 whole entry, looked up): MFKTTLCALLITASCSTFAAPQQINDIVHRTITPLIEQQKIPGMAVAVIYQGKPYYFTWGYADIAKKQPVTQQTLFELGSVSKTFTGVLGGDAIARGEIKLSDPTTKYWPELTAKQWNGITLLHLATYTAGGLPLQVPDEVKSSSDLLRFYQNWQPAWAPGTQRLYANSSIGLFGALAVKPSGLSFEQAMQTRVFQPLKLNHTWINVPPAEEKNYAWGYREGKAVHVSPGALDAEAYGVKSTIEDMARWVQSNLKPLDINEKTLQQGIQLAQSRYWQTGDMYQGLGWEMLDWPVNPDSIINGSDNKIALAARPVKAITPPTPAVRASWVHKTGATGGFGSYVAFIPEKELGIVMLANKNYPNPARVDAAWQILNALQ
#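 AmpC (5.3 nM in the dispensed reagent) in 20 mM phosphate pH 7.0 with 0.01% (detergent screen) or 0.0001% Triton X-100 was preincubated with compounds for 15 min at room temperature. Nitrocefin was then added from an 800 uM solution, and hydrolysis was followed at 480 nm.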
# FBPA Giardia inh: blocks Giardia fructose-bisphosphate aldolase activity. A8B2U2. purified Giardia FBPA. Potency, µM (top dose mostly 59.6 µM), hits mostly inhibitors. actives 0.71% (n = 290,000). AID 2451; further: nearly all actives have a fitted effect of over 55% in size
#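 Giardia FBPA (40 nM reagent) was preincubated 10 min at RT with compound (up to 57.5 uM final), then substrate plus GAPDH/TPI/NAD/arsenate coupling system with diaphorase/resazurin was added; resorufin fluorescence (525/598 nm) was read after 20 min.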
# AmpC inh detg: blocks E. coli AmpC beta-lactamase in detergent assay | Potency, µM (top dose mostly 114 µM), actives largely listed as inhibitors | AmpC hydrolysis of nitrocefin, absorbance 480 nm, 0.01% Triton | P00811 | actives 0.041% (n = 370,000); further: nearly all actives have a fitted effect of over 25% in size
#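 20 mM phosphate pH 7.0 + 0.01% (detergent screen) or 0.0001% Triton X-100; 5.3 nM AmpC reagent; cpd preinc 15 min RT; nitrocefin (800 uM stock) to start; A480 q20 s × 4 min; Activity was normalised to no-enzyme and no-compound control wells.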
# SARS PLpro yeast-2: Rescues yeast growth by inhibiting SARS-CoV PLpro; shares compounds with SARS PLpro yeast-1; actives 19% (n = 1,000); yeast expressing SARS-CoV PLpro, growth phenotype rescue; AID 652038; calls only; call rule not given here
# A number is an active result; n = inactive; u = inconclusive; x = no result shown; + = active, no number; ! = not active in a repeat; [ ] = remark or other dose. This is a sample that favours compounds with a hit; in the whole collection about 1.1% have one here. Unless noted, the call rests on the fitted dose curve; in most records, active means well fitted curve in the direction sought with a large enough effect; inconclusive means small, poorly fitted or top-dose-only effect, or another doubt; inactive means no such curve, though single readings can be large; an effect the other way counts as inactive or inconclusive.
SMILES,SARS PLpro yeast-1,AmpC inh no detg,FBPA Giardia inh,AmpC inh detg,SARS PLpro yeast-2
CCOc1ccccc1N(CC)C(=O)c1cc2c(=O)n(CC)c3ccccc3c2s1,x,x,x,n,x
Nc1nonc1C(=O)N/N=C/c1cc(Br)ccc1O,u,n,n,n,+
FC(F)(F)c1cccc(N2CCN(C(=S)NC3CCCCC3)CC2)c1,n,n,n,n,x
Cc1cc(I)ccc1Nc1c(C(=O)NOCC2CC2)cc(F)c(F)c1F,x,x,n,x,x
CC(C)NC(=S)N/N=C/c1ccc2c(c1)OCCO2,16µM,n,n,n,+
Cc1ccc2nc(Nc3nc(CSc4nnnn4-c4ccccc4)cc(=O)[nH]3)nc(C)c2c1,u,n,n,n,n
CN(CCNC(=O)Cn1c(=O)sc2ccccc21)Cc1ccccc1,u,n,n,u,n
CCOc1ccc(/C=C/c2nc(C#N)c(N3CCCCC3)o2)cc1,x,x,x,n,x
Cc1csc(N/N=C/c2ccc(O)c([N+](=O)[O-])c2)n1,10µM,n,u,n,+
Cc1ccc(-c2nc3ccccc3c(=O)n2-c2cc(C)ccn2)cc1,4µM,n,n,n,n
CCOC(=O)c1nn(-c2ccc(Cl)cc2)c2nc(Nc3ccccc3)cc(=O)n12,u,n,n,n,n
O=C(COC(=O)c1cccs1)Nc1nc(-c2ccccc2)cs1,n,n,n,n,x
CCOC(=O)c1c(-c2ccc(OC)cc2)csc1NC(=O)CNCc1ccco1,n,n,u,n,x
COc1ccccc1CNC(=O)Cn1c(=O)nc(-c2ccccc2F)c2cc(Cl)ccc21,x,x,x,n,x
CCCNC(=O)c1ccc(Cn2c(=S)[nH]c3c([nH]c4ccc(OC)cc43)c2=O)cc1,14µM,n,n,n,n
Brc1ccc(OCc2nc(-c3ccccn3)n[nH]2)cc1,u,n,u,n,+
COc1ccc(NC(=S)NN2C(C)CCCC2C)cc1 (configuration not stated),13µM,n,n,n,+
CN1CCN(c2ccnc(-c3ccc(N(C)C)cc3)n2)CC1,x,x,n,x,x
CCNc1ccccc(-c2ccc3ccccc3n2)c1=O,11µM,n,u,n,n
Cc1cc(C)cc(C(=O)N(c2ccccn2)C(C)c2ccco2)c1 (configuration not stated),u,n,n,n,n
O=C(NNC(=O)c1cc(Cl)ccc1O)c1ccc(NS(=O)(=O)c2cccs2)cc1,u,n,x,u,u
CCOC(=O)N1CCN(CC(O)COCc2ccccc2)CC1 (configuration not stated),u,n,n,n,n
COC(=O)c1ccc2c(=O)n(CCc3ccc(S(N)(=O)=O)cc3)c(SCC(=O)C(C)(C)C)nc2c1,x,x,x,n,x
CC(=O)N(C)Cc1ccc(C(=O)CCl)cc1,7.9µM,n,n,n,+
CN=c1scc(-c2cccs2)n1/N=C/c1ccc(O)c(O)c1O,n,u,u,n,x
SMILES,SARS PLpro yeast-1,AmpC inh no detg,FBPA Giardia inh,AmpC inh detg,SARS PLpro yeast-2
CCOC(=O)CNC(=O)O[C@@H]1C(=O)c2cc(Br)ccc2O[C@H]1c1ccc2c(c1)OCO2,x,x,n,x,x
CCOc1ccc(NC(=O)c2cnn3c2NC(c2cccc(OC)c2)=CC3c2ccccc2)cc1 (configuration not stated),x,x,x,n,x
Cc1nn(CCC(=O)Nc2ccc(Cl)cc2)c(C)c1S(=O)(=O)N1CCCCC1,x,x,x,n,x
Cc1nccn1CCCN1C(=O)CNC1=S,4.47µM,n,n,n,n
N#Cc1c(-c2ccc(Cl)cc2)cc(-c2ccccc2)nc1SCC(=O)O,n,n,n,n,x
COc1cccc2c1CCCC2CCCN1CCN(C2CCCCC2)CC1 (configuration not stated),x,x,n,x,x
Cc1ncc(CO)c(/C=N/Nc2ccc(C(F)(F)F)cn2)c1O,n,n,n,n,x
CCCCCC(=O)N/N=C(\C)c1ccc(N2CCCCC2)cc1,14.1µM,n,n,n,n
Cc1nnc(N/N=C/c2ccc(O)c([N+](=O)[O-])c2)[nH]c1=O,n,n,n,n,x
Cc1ncc(CO)c(/C=N/NC(=S)Nc2ccc(F)cc2)c1O,5.6µM,n,u,u,n
COc1ccc(C2/C=C\CN(C(=O)C3CCCCC3)C(C)C(=O)N2Cc2ccc(F)cc2)cc1 (configuration not stated),x,x,n,x,x
O=C(N/N=C/c1c(O)ccc2ccccc12)c1ccc[n+](CCO)c1,0.891µM,n,n,n,n
